Screen size: about 77,000 compounds; about 4,600 (6%) were called active. About 1% were inconclusive and are not listed. For the sample, actives were picked, then their nearest neighbours and some compounds at random. Unmarked numbers belong to inactive results.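 How the source made its calls: active means mean inhibition above about 93%, with at least 55% of replicates each passing it (limit read from the data, passing the limit was not always enough); inconclusive means only one of those two conditions holds; inactive means neither condition holds.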
assay: T. cruzi intracellular proliferation inhibitors, primary screen, cell-based, beta-gal Tulahuen parasites, NIH3T3 host, luminescence (AID 624255); conditions: T. cruzi beta-gal in NIH3T3, GalScreen luminescence, 90 h; at 8.34 µM; stronger effect = higher value

Question: With `CCN1[C@@H]2Cn3c(ccc(-c4cccnc4)c3=O)[C@H]1[C@@H](C(=O)NC1CCCCC1)[C@@H]2CO` as the compound, how does the inhibition read?
Answer: Its inhibition is -16.4%.

Question: For `CO[C@@H]1CN(C)C(=O)c2cc(NC(=O)c3ccccc3)ccc2OC[C@H](C)N(C(=O)CN(C)C)C[C@H]1C`, which inhibition is on record?
Answer: Its inhibition is -60.5%.

Question: For `CO[C@H]1CN(C)C(=O)c2ccc(NS(C)(=O)=O)cc2OC[C@@H](C)N(C(=O)c2ccc3c(c2)OCO3)C[C@@H]1C`, which inhibition is on record?
Answer: The inhibition was 22.5%.

Question: Which inhibition does the source give for `CN1C[C@@H]2[C@H](c3ccccc31)[C@H](CO)N2C(=O)Nc1ccc(F)cc1` here?
Answer: Its inhibition is 15.1%.

Question: With `COc1ccc(S(=O)(=O)N(C)C[C@@H]2OCCCC[C@H](C)Oc3ccc(NC(=O)Nc4ccccc4)cc3C(=O)N([C@@H](C)CO)C[C@H]2C)cc1` as the compound, how does the inhibition read?
Answer: The inhibition was 37.1%.

Question: Which inhibition does the source give for `Cc1ccccc1S(=O)(=O)N[C@@H]1CC[C@@H](CCNS(=O)(=O)c2cccc(F)c2)O[C@H]1CO` here?
Answer: Its inhibition is 22%.

Question: Which inhibition does the source give for `C[C@@H]1CCCCO[C@H](CN(C)C(=O)c2ccccc2)[C@@H](C)CN([C@H](C)CO)C(=O)c2cc(NC(=O)Nc3cccc4ccccc34)ccc2O1` here?
Answer: The inhibition was -46.1%.

Question: For `Cc1ccccc1S(=O)(=O)N1CC[C@H]2[C@H](CO)Nc3ccc(-c4cccc(F)c4)cc3[C@H]21`, which inhibition is on record?
Answer: The inhibition was 100% (active).

Question: Which inhibition does the source give for `CC(C)NC(=O)Nc1ccc2c(c1)C(=O)N([C@@H](C)CO)C[C@@H](C)[C@@H](CN(C)C(=O)Nc1ccc(C(F)(F)F)cc1)OCCCC[C@H](C)O2` here?
Answer: Its inhibition is 45.6%.

Question: With `O=C(Nc1ccc(C(F)(F)F)cc1)N[C@@H]1CC[C@H](CCNC(=O)c2ccccc2F)O[C@H]1CO` as the compound, how does the inhibition read?
Answer: Its inhibition is -57%.

Question: For `CN1C(=O)c2cc(NC(=O)c3cnccn3)ccc2OC[C@@H]2O[C@H](CC(=O)N[C@@H]3CCN(Cc4ccccc4)C3)CC[C@@H]21`, which inhibition is on record?
Answer: Its inhibition is 105% (active).

Question: For `O=C(C[C@H]1CC[C@H]2[C@@H](COC[C@@H](O)CN2Cc2cccc(C(F)(F)F)c2)O1)NCc1ccncc1`, which inhibition is on record?
Answer: Its inhibition is 73.9%.

Question: With `C[C@@H]1CCCCO[C@H](CN(C)S(=O)(=O)c2cccs2)[C@H](C)CN([C@H](C)CO)C(=O)c2cc(NC(=O)c3ccccc3)ccc2O1` as the compound, how does the inhibition read?
Answer: The inhibition was 88.6%.

Question: With `O=C(N[C@H]1CC[C@H](CCNS(=O)(=O)c2ccc(F)cc2)O[C@H]1CO)c1cccnc1` as the compound, how does the inhibition read?
Answer: Its inhibition is 14.1%.

Question: With `C[C@H](CO)N1C[C@H](C)[C@H](CN(C)Cc2cccnc2)Oc2cc(C#CC3CCCC3)ccc2S1(=O)=O` as the compound, how does the inhibition read?
Answer: The inhibition was 97.8% (active).

Question: With `COc1cccc(NC(=O)N2CC[C@@H]3[C@@H](CO)N(C)c4ccc(-c5cccc(F)c5)cc4[C@@H]32)c1` as the compound, how does the inhibition read?
Answer: The inhibition was 30.5%.

Question: With `CN(C)C(=O)c1ccc(-c2ccc([C@@H]3[C@H](CO)N4CCCCN(S(C)(=O)=O)C[C@@H]34)cc2)cc1` as the compound, how does the inhibition read?
Answer: The inhibition was 103% (active).

Question: For `CN1C(=O)c2cc(NS(C)(=O)=O)ccc2OC[C@@H]2O[C@@H](CC(=O)NCc3ccc(-c4ccccc4)cc3)CC[C@H]21`, which inhibition is on record?
Answer: The inhibition was 6.8%.

Question: For `Cc1noc(C)c1S(=O)(=O)N(C)C[C@H]1Oc2ccc(N(C)C)cc2CC(=O)N([C@H](C)CO)C[C@@H]1C`, which inhibition is on record?
Answer: Its inhibition is 97.3% (active).

Question: For `CN1c2ccc(C3=CCCCC3)cc2[C@H]2[C@H](CCN2S(=O)(=O)c2ccccc2)[C@@H]1CO`, which inhibition is on record?
Answer: The inhibition was 86.7%.

Question: With `Cc1ccc(S(=O)(=O)N(C)C[C@H]2OCCCC[C@H](C)Oc3ccc(NC(=O)Cc4ccccc4)cc3C(=O)N([C@@H](C)CO)C[C@@H]2C)cc1` as the compound, how does the inhibition read?
Answer: The inhibition was 110% (active).

Question: With `CN(C)C(=O)c1cccc(-c2ccc3c(c2)[C@H]2[C@H](CCN2C(=O)Cc2ccccc2)[C@H](CO)N3)c1` as the compound, how does the inhibition read?
Answer: Its inhibition is 80.1%.

Question: With `OC[C@@H]1[C@H](c2ccc(C#CC3CC3)cc2)[C@@H]2CN(CCC(F)(F)F)CCCCN12` as the compound, how does the inhibition read?
Answer: The inhibition was 99.5% (active).

Question: With `COc1ccc(NC(=O)N(C)C[C@H]2Oc3c(NC(=O)NC(C)C)cccc3C(=O)N([C@@H](C)CO)C[C@H]2C)cc1` as the compound, how does the inhibition read?
Answer: Its inhibition is 39.4%.

Question: For `COc1cccc(S(=O)(=O)Nc2ccc3c(c2)[C@H]2C[C@H](CC(=O)NCc4ccc(Cl)cc4)O[C@H](CO)[C@H]2O3)c1`, which inhibition is on record?
Answer: The inhibition was 159% (active).

Question: For `O=C(C[C@@H]1CC[C@@H]2[C@H](COC[C@@H](O)CN2Cc2ccccc2)O1)NCCc1ccccc1`, which inhibition is on record?
Answer: The inhibition was 13.4%.

Question: For `COc1cccc(S(=O)(=O)Nc2ccc3c(c2)[C@@H]2C[C@@H](CC(=O)NCc4ccc(Cl)cc4)O[C@H](CO)[C@@H]2O3)c1`, which inhibition is on record?
Answer: Its inhibition is 32.2%.

Question: With `Cc1ccc(S(=O)(=O)N[C@H]2CC[C@@H](CC(=O)NCCCN(C)C)O[C@H]2CO)cc1` as the compound, how does the inhibition read?
Answer: The inhibition was -52%.

Question: For `Cc1noc(C)c1NC(=O)N(C)C[C@H]1OCCCC[C@H](C)Oc2ccc(NC(=O)Nc3ccc4c(c3)OCO4)cc2C(=O)N([C@H](C)CO)C[C@@H]1C`, which inhibition is on record?
Answer: The inhibition was 17.1%.

Question: For `CN1C(=O)c2cc(NC(=O)Cc3cccs3)ccc2OC[C@@H]2O[C@@H](CC(=O)N[C@@H]3CCN(Cc4ccccc4)C3)CC[C@H]21`, which inhibition is on record?
Answer: The inhibition was 50.2%.

Question: With `COc1ccc(-c2ccc3c(c2)[C@H]2[C@H](CCN2C(=O)C2CCOCC2)[C@H](CO)N3C)cc1` as the compound, how does the inhibition read?
Answer: The inhibition was 1.27%.

Question: With `CO[C@@H]1CC[C@@H]2CCOc3ccc(C#N)cc3C(=O)N(C)C[C@@H](C)C(=O)N(C)C[C@@H]1O2` as the compound, how does the inhibition read?
Answer: The inhibition was 9.86%.

Question: For `O=C(C[C@@H]1C=C[C@H](NC(=O)Nc2ccc3c(c2)OCO3)[C@H](CO)O1)NCc1ccccc1`, which inhibition is on record?
Answer: The inhibition was 17.2%.

Question: For `CCCC#Cc1ccc([C@H]2[C@@H](CO)N3CCCCN(C(=O)c4ccc5c(c4)OCO5)C[C@@H]23)cc1`, which inhibition is on record?
Answer: Its inhibition is 50.9%.

Question: Which inhibition does the source give for `C[C@H]1CCCCO[C@H](CN(C)S(=O)(=O)c2ccc(Cl)cc2)[C@@H](C)CN([C@@H](C)CO)C(=O)c2cc(NC(=O)Nc3ccc4c(c3)OCO4)ccc2O1` here?
Answer: The inhibition was 105% (active).

Question: For `COc1ccccc1C#Cc1cnc2c(c1)C(=O)N([C@@H](C)CO)C[C@@H](C)[C@@H](CN(C)C(=O)CN(C)C)O2`, which inhibition is on record?
Answer: The inhibition was -91.1%.

Question: Which inhibition does the source give for `O=C(Nc1cccc(F)c1)N1CCCCN2[C@H](CO)[C@H](c3ccc(C#CC4CC4)cc3)[C@@H]2C1` here?
Answer: The inhibition was 122% (active).

Question: For `COc1ccccc1C#Cc1ccc([C@@H]2[C@H](CO)N3CCCCN(C(=O)C4CCCC4)C[C@@H]23)cc1`, which inhibition is on record?
Answer: Its inhibition is 109% (active).

Question: For `Cc1ccc(S(=O)(=O)Nc2ccc3c(c2)C(=O)N([C@@H](C)CO)C[C@H](C)[C@@H](CN(C)C(=O)Nc2ccc(F)cc2)OCCCC[C@H](C)O3)cc1`, which inhibition is on record?
Answer: Its inhibition is 92.5%.

Question: For `CCCC#Cc1ccc([C@H]2[C@@H](CO)N3CCCCN(S(=O)(=O)CC)C[C@H]23)cc1`, which inhibition is on record?
Answer: The inhibition was 65.9%.

Question: With `CO[C@@H]1CN(C)C(=O)c2ccc(NC(=O)Nc3cc(Cl)cc(Cl)c3)cc2OC[C@H](C)NC[C@H]1C` as the compound, how does the inhibition read?
Answer: Its inhibition is -5.93%.

Question: For `COc1ccc(S(=O)(=O)Nc2ccc3c(c2)C(=O)N([C@H](C)CO)C[C@H](C)[C@@H](CN(C)S(C)(=O)=O)OCCCC[C@@H](C)O3)cc1`, which inhibition is on record?
Answer: The inhibition was 50.1%.

Question: With `C/C=C/c1ccc([C@H]2[C@@H](CO)N(C(C)=O)[C@H]2CNC(=O)c2ccncc2)cc1` as the compound, how does the inhibition read?
Answer: The inhibition was 72.7%.

Question: Which inhibition does the source give for `C[C@@H]1CN([C@H](C)CO)C(=O)c2cc(NS(=O)(=O)c3ccccc3)ccc2O[C@@H](C)CCCCO[C@@H]1CN(C)C(=O)CCC(F)(F)F` here?
Answer: The inhibition was -2.2%.

Question: With `CN1[C@H](C(=O)N2CCc3ccccc3C2)[C@@H](CO)[C@@H]2Cn3c(ccc(-c4cncnc4)c3=O)[C@@H]21` as the compound, how does the inhibition read?
Answer: Its inhibition is 79.8%.

Question: For `O=C(NC[C@@H]1[C@H](c2ccccc2)[C@H](CO)N1CC1CCCC1)c1cccnc1`, which inhibition is on record?
Answer: The inhibition was 15.8%.

Question: Which inhibition does the source give for `COc1cccc(C(=O)Nc2ccc3c(c2)C(=O)N(C)C[C@@H](OC)[C@@H](C)CN(C)[C@@H](C)CO3)c1` here?
Answer: The inhibition was -27.6%.

Question: Which inhibition does the source give for `COc1ccc(CN(C)C[C@@H]2OCCCC[C@@H](C)Oc3ccc(NC(=O)Nc4ccc(OC)cc4)cc3C(=O)N([C@@H](C)CO)C[C@@H]2C)cc1` here?
Answer: The inhibition was 24.8%.

Question: Which inhibition does the source give for `COc1cccc(-c2ccc3n(c2=O)C[C@H]2[C@H](CO)[C@@H](C(=O)N4CCCCC4)N(C)[C@@H]32)c1` here?
Answer: The inhibition was 13.1%.

Question: With `C[C@@H](O)C#Cc1ccc([C@@H]2[C@H]3CN(S(=O)(=O)c4ccccc4)CCCCN3[C@H]2CO)cc1` as the compound, how does the inhibition read?
Answer: Its inhibition is 26.7%.

Question: With `O=C(C[C@@H]1C[C@@H]2c3cc(NC(=O)Nc4ccc(C(F)(F)F)cc4)ccc3O[C@@H]2[C@@H](CO)O1)NCCc1ccccc1` as the compound, how does the inhibition read?
Answer: Its inhibition is 93.5%.

Question: For `COCCNC(=O)C[C@H]1CC[C@H]2[C@H](COc3ccc(NC(=O)C4CCOCC4)cc3C(=O)N2C)O1`, which inhibition is on record?
Answer: Its inhibition is 17.3%.

Question: With `CC(C)NC(=O)Nc1ccc2c(c1)C(=O)N([C@@H](C)CO)C[C@H](C)[C@H](CN(C)S(=O)(=O)c1ccc(Cl)cc1)OCCCC[C@H](C)O2` as the compound, how does the inhibition read?
Answer: The inhibition was 106% (active).

Question: For `N#Cc1ccc(-c2ccc3c(c2)[C@H]2[C@H](CCN2Cc2ccc4c(c2)OCO4)[C@@H](CO)N3)cc1`, which inhibition is on record?
Answer: The inhibition was 79.2%.

Question: For `CCCN(C)C[C@H]1Oc2cc(C#CCC(C)C)ccc2S(=O)(=O)N([C@H](C)CO)C[C@H]1C`, which inhibition is on record?
Answer: Its inhibition is 75.8%.

Question: With `COc1ccc(NC(=O)N(C)C[C@H]2OCCCC[C@H](C)Oc3ccc(NC(=O)Nc4ccc(C(F)(F)F)cc4)cc3C(=O)N([C@@H](C)CO)C[C@@H]2C)cc1` as the compound, how does the inhibition read?
Answer: The inhibition was 110% (active).

Question: With `O=C([C@H]1[C@H](CO)[C@H]2Cn3c(ccc(C4=CCCC4)c3=O)[C@@H]1N2C(=O)c1ccncc1)N1CCCCC1` as the compound, how does the inhibition read?
Answer: Its inhibition is 34.7%.

Question: With `CN1c2ccc(-c3ccccc3F)cc2[C@H]2[C@H](CCN2C(=O)Cc2ccccn2)[C@H]1CO` as the compound, how does the inhibition read?
Answer: Its inhibition is 81%.

Question: For `CC=Cc1ccc2n(c1=O)C[C@H]1[C@H](CO)[C@@H](C(=O)NCc3ccncc3)N(Cc3cncnc3)[C@@H]21` (mixture of isomers), which inhibition is on record?
Answer: Its inhibition is 37.5%.

Question: For `Cn1cnc(S(=O)(=O)N2C[C@H](O)COC[C@@H]3O[C@H](CC(=O)NCc4cccc(F)c4)CC[C@H]32)c1`, which inhibition is on record?
Answer: The inhibition was 34.3%.

Question: For `Cc1ccccc1S(=O)(=O)Nc1ccc2c(c1)C(=O)N(C)[C@H]1CC[C@@H](CC(=O)O)O[C@H]1CO2`, which inhibition is on record?
Answer: The inhibition was 13.1%.

Question: With `COCC#Cc1ccc2c(c1)O[C@H](CN(C)C(=O)CC1CC1)[C@@H](C)CN([C@@H](C)CO)S2(=O)=O` as the compound, how does the inhibition read?
Answer: Its inhibition is 72.2%.

Question: Which inhibition does the source give for `C[C@H]1CN([C@@H](C)CO)S(=O)(=O)c2ccc(C#Cc3ccncc3)cc2O[C@@H]1CN(C)C(=O)Nc1ccc2c(c1)OCO2` here?
Answer: Its inhibition is 86.1%.

Question: Which inhibition does the source give for `COc1cccc(S(=O)(=O)N[C@@H]2CC[C@@H](CCNC(=O)Cc3ccncc3)O[C@H]2CO)c1` here?
Answer: Its inhibition is 80.6%.

— PubChem BioAssay AID624255 (Broad Institute, 2012)
